Measurements from PubChem BioAssay AID463195 (Sanford-Burnham Center for Chemical Genomics, 2010).
The whole screen tested about 330,000 compounds, of which about 4,600 (1.4%) were called active. What follows is part of a selection rich in actives, with near analogues and random picks from the rest. A number with no mark means an inactive call.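 The calls were made as follows: active = inhibition of 40% or more at the single tested concentration; inactive = the rest.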

Test: growth inhibitors of isogenic TIM10 control yeast, primary screen, counter-screen for tim10-1 yeast inhibitor project, luminescence, uHTS (AID 463195);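 also: wild-type TIM10 isogenic control strain grown at permissive 25 °C; 0% = DMSO yeast wells and 100% = minimal medium wells without yeast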
Details: S. cerevisiae TIM10 strain growth, BacTiter-Glo luminescence, 24 h; at 10 µM; active compounds read high
With N#CC1(C#N)C(C(=O)C23CC4CC(CC(C4)C2)C3)C12CCOCC2 (stereo not drawn) the inhibition was 44.3% (active). With Cn1cc(CCC(=O)NC2CC2)c2ccccc21 the inhibition was 4.31%. For Cc1[nH]n(C(N)=S)c(=O)c1N=Nc1ccc(Cl)cc1Cl, the inhibition was 50.4% (active). In the case of O=C(N/N=C/c1cccc(Br)c1)c1ccc(N2CCCC2=O)cc1, the inhibition is reported as 12%. With Cc1nc(-c2ccc(Cl)cc2)sc1C(=O)CBr the inhibition was 51.9% (active). With CCOc1cc(-c2cc(-c3ccc(NC(C)=O)cc3)nc(N)c2C#N)ccc1O the inhibition was -6.1%. COCCCC1CCN(C(=O)C2CCC(=O)N(C3CCCCCC3)C2)CC1 (stereo not drawn) showed an inhibition of 2.49%. With O=C(NCc1ccc2c(c1)OCO2)c1sccc1Br the inhibition was 9.81%. With COc1ccccc1C1=Nc2cccc3cccc(c23)N1 the inhibition was 8.32%. Compound CC1CCCN(CCOCCOc2ccccc2-c2ccccc2)C1 (stereo not drawn) has an inhibition of -0.424%. In the case of COC(=O)Nc1ccc(S(=O)(=O)N2CCN(CCN3C(=O)C4C5C=CC(C5)C4C3=O)CC2)cc1 (stereo not drawn), the inhibition is reported as -10.8%. In the case of COc1ccc(Cl)cc1N(CC(=O)N1CCCCC1)S(C)(=O)=O, the inhibition is reported as 1.46%. Compound COc1ccc(OC)c(C(=O)c2ccc(C(=O)N3CCN(Cc4csc(C)n4)CC3)cc2)c1 has an inhibition of -9.33%. For Cc1noc(C)c1NC(=O)Nc1cccc2c1O[C@H](CN(C)S(=O)(=O)c1c(C)noc1C)[C@@H](C)CN([C@H](C)CO)C2=O, the inhibition was 9.51%. In the case of Cc1oc2c(c1C(=O)N1CCOCC1)C(=O)c1ccccc1C2=O, the inhibition is reported as 46.1% (active). For Cc1cc(C)nc(NS(=O)(=O)c2ccc(N/C=C\C(=O)c3cccs3)cc2)n1, the inhibition was -1.27%. With c1ccc(COc2ccccc2CNCc2cccnc2)cc1 the inhibition was -6.88%. For O=C(/C=C/c1ccc(Cl)c([N+](=O)[O-])c1)c1cccnc1, the inhibition was 73.9% (active). Compound Cc1ccc(N(CC(O)CN2CCCC2)S(=O)(=O)c2ccccc2)cc1 (stereo not drawn) has an inhibition of -2.21%. Work on COC1=C(N2CCOCC2)C(=O)c2ccccc2C1=O yielded an inhibition of -3.21%. Compound CCOC(=O)[C@@H]1[C@H]2COc3ccc(Br)cc3[C@H]2N2C(=O)N(c3ccc(C)cc3)C(=O)[C@@]12C has an inhibition of 13.9%. Work on CCN(CC(=O)Nc1ccc2c(c1)OCCO2)Cc1cc(=O)oc2cc(C)c(C)cc12 yielded an inhibition of 2.82%. In the case of COc1ccc(CS(=O)/C(Cl)=C(/Cl)C(=O)Nc2ccc(OC)nc2)cc1 (stereo not drawn), the inhibition is reported as 88.3% (active). With CCOC(=O)c1cnc(SCc2nc(N)nc(Nc3ccc(OC)cc3)n2)nc1N the inhibition was 15.4%. With CCC(C)(C)NC(=O)CN(C(=O)CCC(=O)Nc1cc(C)ccn1)c1ccc2c(c1)OCCO2 the inhibition was 17.4%. In the case of COc1ccccc1C1=CC(=O)C[C@H](c2ccc(F)cc2)C1, the inhibition is reported as -15.1%. Compound Cc1ccccc1N1CC(C(=O)Nc2nnc(SCCC3OCCO3)s2)CC1=O (stereo not drawn) has an inhibition of 4.72%. With Cc1cc(NC(=O)CSc2ncc(C(F)(F)F)cc2Cl)no1 the inhibition was -8.23%. Work on CCc1c(C)nc(N)n2c(SCC(=O)NC3CCCCC3)nnc12 yielded an inhibition of -10.7%. C=CCN(C(=O)Cn1ncc2c1-c1cc(C)ccc1OC2)c1ccccc1 showed an inhibition of 16.6%. With Nc1ncnc2c1ncn2[C@@H]1O[C@H](CNS(=O)(=O)c2ccc(-c3ccno3)s2)[C@@H](O)[C@H]1O the inhibition was -1.72%. Compound CC(C)NC(=O)c1ccc(Cl)cc1Cl has an inhibition of -6.27%. For Cc1ccc(-c2noc(CSc3nnc(-c4ccncc4)n3-c3ccc(F)cc3)n2)cc1, the inhibition was 46.2% (active). CO/N=C/c1cn(-c2ccc(Cl)cc2)nn1 gave an inhibition of 5.41%. Work on O=C(O)C1C2CC2CN1C(=O)c1ccc(Cl)cc1Cl (stereo not drawn) yielded an inhibition of -17.4%. Work on C=C(C)COc1ccc(-c2ncncc2-c2ccc(OC)cc2)c(O)c1 yielded an inhibition of 17.4%. In the case of COc1cccc(CNc2nc(C(F)(F)F)nc3ccccc23)c1, the inhibition is reported as 44.2% (active). COc1ccc(CCNCC(O)Cn2ccc3ccccc32)cc1OC (stereo not drawn) gave an inhibition of -8.76%. In the case of Cc1cc(N)n2nc(-c3ccc(C(C)(C)C)cc3)cc2n1, the inhibition is reported as 45.3% (active). COc1ccc2ccn(C)c2c1 gave an inhibition of -5.57%. Compound Cn1c(=O)oc2cc(S(=O)(=O)NCCC(=O)NCc3ccccc3Cl)ccc21 has an inhibition of 6.26%. For Cc1ccc2nc(N(CCN(C)C)C(=O)C3=COCCO3)sc2c1, the inhibition was 53.1% (active). Compound Cc1noc(C)c1S(=O)(=O)Nc1cc(C(F)(F)F)ccc1N1CCOCC1 has an inhibition of 14.8%. In the case of Cc1ccc(-c2ccc(/C=C(\C#N)C(N)=S)o2)c([N+](=O)[O-])c1, the inhibition is reported as 51.5% (active). In the case of CSCCC(NC(=O)COc1ccccc1)C(=O)OCCOc1ccc(F)cc1 (stereo not drawn), the inhibition is reported as -0.639%. For CC1CCCCC1NC(=O)/C(C#N)=C/C=C/c1ccccc1[N+](=O)[O-] (stereo not drawn), the inhibition was 47.3% (active). In the case of Cc1nc(C)c(-c2nnc(-c3cccc(S(=O)(=O)N(C)C)c3)o2)cc1C(=O)NN, the inhibition is reported as 11.6%. With COCCNC(=O)COc1ccc(N(C)S(=O)(=O)c2ccc3ccccc3c2)cc1 the inhibition was 20.2%. With FC(F)(F)c1cccc(NC(=S)Nc2cccc(Cl)c2)c1 the inhibition was 50.8% (active). In the case of CC(C)(C)n1ncc2c(=O)n(Cc3c(Cl)cccc3Br)cnc21, the inhibition is reported as 5.55%. With CCc1cc(C(N)=O)c(NC(=O)c2ccc(OC)cc2)s1 the inhibition was 48.7% (active). With O=C(CC(O)(C(F)(F)F)C(F)(F)F)Nc1ccc(Cl)c(Cl)c1 the inhibition was 88.8% (active). In the case of COC(=O)c1ccc(-n2cnc3ccccc32)nc1, the inhibition is reported as 10.4%. For Cc1nnc(SCc2ccc(C(=O)c3ccc(Cl)cc3)o2)n1-c1ccccc1, the inhibition was 7.12%. In the case of Cc1nc2cc(C(F)(F)F)ccc2n1CCNc1nc(-c2cc(Cl)c(N)c(Cl)c2)cs1, the inhibition is reported as 3.25%. In the case of N/C(=N\OC(=O)CCc1ccccc1)c1cccnc1, the inhibition is reported as -2.8%. Work on COCC1CCCN(Cc2cn[nH]c2-c2cc3ccccc3o2)C1 (stereo not drawn) yielded an inhibition of -1.56%. Cc1cc(C)nc(SCC(=O)N(C)C)n1 showed an inhibition of -9.49%. With Cc1cccc(C2=N/C(=C/c3cccs3)C(=O)O2)c1 the inhibition was 41.4% (active). Compound Cc1c(/C=N\NC(=O)c2cc3ccccc3o2)c2ccccc2n1C has an inhibition of 8.19%. In the case of CNC(=S)N/N=C/c1cn(Cc2ccc(C)cc2)c2ccccc12, the inhibition is reported as 51.4% (active). C/C(=N\NC(=O)C1(C)CC1(Br)Br)c1ccc(C)cc1C (stereo not drawn) showed an inhibition of 10%. Compound CC(C)NC(=O)N1CCN(c2ccncc2S(=O)(=O)N2CCCCC2)CC1 has an inhibition of -2.83%. For O=C(OCCO)c1cc(Cl)c(C(=O)OCCO)cc1Cl, the inhibition was -2.48%. With CCc1cccc(NC(=O)C2CCCN(S(=O)(=O)c3ccc4[nH]c(=O)ccc4c3)C2)c1 (stereo not drawn) the inhibition was -4.86%. For N#C/C(=C\c1cccnc1)C(=O)Nc1ccc(SC(F)F)cc1, the inhibition was 45.6% (active). For CCOC(=O)C1=C(C)N=c2s/c(=C\C(=O)OC)c(=O)n2C1c1ccc(OC)cc1 (stereo not drawn), the inhibition was 61.5% (active). Cc1cc(Cl)nc(NC(=O)Nc2cccc(Cl)c2)n1 gave an inhibition of 3.22%. Compound Cc1ccc(-c2nc(COC(=O)c3c(C)noc3C)cs2)cc1 has an inhibition of 1.5%. In the case of Cc1ccc(C(=O)O/N=C(\N)c2ccccn2)cc1Cl, the inhibition is reported as 28.2%. CCN(CC)P(=O)(/C(Cl)=C\Nc1c(C)n(C)n(-c2ccccc2)c1=O)N(CC)CC showed an inhibition of 2.07%. For Cc1cc(NCc2ccco2)n2c(nc3ccccc32)c1C#N, the inhibition was -0.142%. Work on Cn1cnnc1SCC(=O)Nc1ccc(N2CCOCC2)cc1 yielded an inhibition of -21.6%. N#CCC(=O)N/N=C/c1cn(Cc2ccc3ccccc3c2)c2ccccc12 showed an inhibition of -20.2%. For C=C1CCN([C@@H](Cc2ccccc2)C(=O)N2CCOCC2)S(=O)(=O)c2ccccc21, the inhibition was 1.68%. In the case of COc1ccc(C(=O)COC(=O)c2ccc([N+](=O)[O-])s2)cc1OC, the inhibition is reported as 60.6% (active). Work on Cc1[nH]n(C)c(=O)c1N=Nc1ccc(S(C)(=O)=O)cc1 yielded an inhibition of 6.98%. Compound COc1ccccc1CNC(=O)C1CCN(C(=O)[C@@H]2Cc3ccccc3CN2)CC1 has an inhibition of 6.93%. For COc1ccc(/C=C(\C#N)C(=O)ONC2=NCCCCC2)cc1, the inhibition was 48.5% (active). Work on COC(=O)[C@@H]1CC[C@H](C)[C@@H](c2ccc(C)cc2)N1C(=O)c1ccc(/C=N/O[C@H](C)c2cn([C@@H]3COC[C@H]3O)nn2)cc1 yielded an inhibition of -0.068%. CN1C(=O)/C(=C\c2cc(Br)cs2)c2ccccc21 showed an inhibition of 30.2%. With CC(/C=N/NC(=O)c1cc(-c2ccc3ccccc3c2)n[nH]1)=C\c1ccco1 the inhibition was 45.8% (active). For CC(=O)OCC(COC(C)=O)OC(C)=O, the inhibition was 5.8%. For Cc1cccc(C)c1NC(=O)CCCSc1nnc(-c2ccco2)n1-c1ccccc1, the inhibition was 7.48%. For CC(C)N(Cc1ccccc1)C(=S)Nc1ccc(OC(F)F)cc1, the inhibition was 44% (active). In the case of Cc1nn(-c2ncc(C(F)(F)F)cc2Cl)c(=O)n1-c1ccccc1, the inhibition is reported as 10.6%. With CSc1ccccc1NC(=O)COC(=O)CCCOc1ccc(C)cc1 the inhibition was -8.29%. In the case of O=C(OCC(=O)N1CCN(c2ccccc2)CC1)c1ccc([N+](=O)[O-])s1, the inhibition is reported as -16.2%. Work on COc1ccc(OCC(=O)OCCN(C)C)cc1 yielded an inhibition of 6.08%. Work on CC1CCN(Cc2nc3c(c(=O)n(C)c(=O)n3C)n2CCc2ccccc2)CC1 yielded an inhibition of 3.96%. In the case of COc1cc2ccccc2cc1C(=O)Nc1ccc(NC(=O)c2cccs2)cc1, the inhibition is reported as -34.6%. Compound CCOc1ccc(/C(O)=C2\C(=O)C(=O)N(c3ccc(OC)cc3)C2c2ccccc2[N+](=O)[O-])cc1 (stereo not drawn) has an inhibition of 23.4%. CCN(CC)C(=O)c1sc2nc(-c3ccccc3)ccc2c1N showed an inhibition of 18.6%. With O=C(CNC(=O)c1cccs1)N/N=C/c1cccc(Br)c1 the inhibition was 18.4%. With O=[N+]([O-])c1cc([N+](=O)[O-])c(Oc2cc(F)cc(F)c2F)cc1NN1CCCCC1 the inhibition was -1.5%. In the case of COc1ccc(/C=N/Nc2ccccc2C(=O)O)cc1, the inhibition is reported as 13.9%. Work on O=C(COC(=O)C1CCCCC1)Nc1ccc([N+](=O)[O-])cc1 yielded an inhibition of 30.8%. In the case of O=C(COC(=O)c1ccc([N+](=O)[O-])o1)NC12CC3CC(CC(C3)C1)C2, the inhibition is reported as 44.7% (active).
